Literature values in PubChem BioAssay AID977608.
Among all 4,300 compounds or so, about 4,300 (100%) were called active. Cut-off not given; nearly all actives show IC50 up to about 1400 µM. The set was probably picked from earlier hits. The list shows a part of the results.

Assay: protein-ligand inhibition affinities from structures – PDB-derived complexes (AID 977608)

O=C(Cc1ccccc1)Nc1nnc(CC=S)s1
IC50 (literature IC50, protein: human glutaminase, PDB entry 3vp1): 3.3 µM (active)

COc1cc(-c2ccc(NNc3ccc4c(S(O)(O)O)cc(S(O)(O)O)c(N)c4c3O)c(OC)c2)ccc1N=Nc1ccc2c(S(O)(O)O)cc(S(O)(O)O)c(N)c2c1O
IC50 (literature IC50, protein: Macrophage migration inhibitory factor, PDB entry 3u18): 0.81 µM (active)

O=c1cc([C@H]2CCN[C@@H](Cc3ccccc3)C2)o[nH]1
IC50 (literature IC50, protein: plasminogen kringle 1, PDB entry 4cik): 0.37 µM (active)

C[C@@]1(c2cc(NC(=O)c3ccc(Cl)cn3)ccc2F)C[C@@H]2C[C@@H]2C(N)N1 (stereo partly drawn)
IC50 (literature IC50, protein: BETA-SECRETASE 1, PDB entry 4bfd): 0.096 µM (active)

CN(C)c1ccc2c(c1)CCN(c1cccc(-c3cc(Nc4ccc(C(=O)N5CCOCC5)cn4)c(=O)n(C)c3)c1CO)C2=O
IC50 (literature IC50, protein: Tyrosine-protein kinase BTK, PDB entry 4rfy): 0.1 µM (active)

CC(=O)N[C@@H](Cc1cncn1CCCCCCCCc1ccccc1)C(=O)N[C@@H](CO)C(=O)N[C@H](C(N)=O)[C@@H](C)O[P+](O)(O)O
IC50 (literature IC50, protein: Serine/threonine-protein kinase PLK1, PDB entry 4rcp): 4.42 µM (active)

C[C@H](O[P+](O)(O)O)[C@H](NC(=O)[C@H](CO)NC(=O)[C@H](Cc1cncn1CCCCCCCCc1ccccc1)NC(=O)CCCNC(=O)c1ccccc1)C(N)=O
IC50 (literature IC50, protein: Serine/threonine-protein kinase PLK1, PDB entry 4whl): 0.4 µM (active)

C[C@@H](O[P+](O)(O)O)[C@H](NC(=O)[C@H](CO)NC(=O)[C@H](Cc1cncn1CCCCCCCCc1ccccc1)NC(=O)CCNC(=O)c1ccc(CO)cc1)C(N)=O
IC50 (literature IC50, protein: Serine/threonine-protein kinase PLK1, PDB entry 4whh): 0.04 µM (active)

O=C(C/C=C1\C=C(C(=O)c2ccc(F)cc2)C=N1)C[C@@H](O)C(=O)O
IC50 (literature IC50, protein: DNA nucleotidylexotransferase, Tdt core, PDB entry 4iqu): 0.58 µM (active)

O=C(NO)c1coc(-c2ccccc2C(F)(F)F)n1
IC50 (literature IC50, protein: METHIONINE AMINOPEPTIDASE, PDB entry 4a6v): 1.9 µM (active)

CN1CCN(c2ccc(N=C3CC(=O)N(c4ccc(Cl)cc4)N=C3c3ncn[nH]3)cc2)CC1
IC50 (literature IC50, protein: MEMBRANE PRIMARY AMINE OXIDASE, PDB entry 4bty): 0.02 µM (active)

COC1=CC2=C(C(=O)C1)C(=O)O[C@@H](C)CCCC(=O)[C@@H](O)[C@@H](O)C/C=C/2
IC50 (literature IC50, protein: Mitogen-activated protein kinase 1, PDB entry 3w55): 0.08 µM (active)

COC1=CC2=C(C(=O)C1)C(=O)O[C@H](C)CCCC(=O)[C@@H](O)[C@@H](O)C/C=C/2
IC50 (literature IC50, protein: Mitogen-activated protein kinase 1, PDB entry 2E14): 0.08 µM (active)

NC(=O)c1cccc(N)c1
IC50 (literature IC50, protein: Tankyrase-2 TNKS2, PDB entry 4pml): 30 µM (active)

CCOc1ccc2cc(-c3nn(C(C)(C)C)c(N)c3C(N)=O)cnc2c1
IC50 (literature IC50, protein: Calmodulin-domain protein kinase 1 CDPK1, PDB entry 4ona): 0.007 µM (active)

CN(C)CCOc1ccc(-c2cc3c(NCCc4ccc(NC(=O)Nc5ccccc5)cc4)ncnc3o2)cc1
IC50 (literature IC50, protein: Aurora kinase A (T288D mutation), PDB entry 4jbo): 0.024 µM (active)

O=C(Nc1ccccc1)Nc1ccc(CCNc2ncnc3oc(-c4ccc(OCCN5CCC(O)CC5)cc4)cc23)cc1
IC50 (literature IC50, protein: Aurora kinase A (T288D mutation), PDB entry 4jbp): 0.041 µM (active)

CC(C)(O/N=C(\C(=O)N[C@H](C=O)[C@@H](CNC(=O)NCc1cc(=O)c(O)cn1O)NS(O)(O)O)c1csc(N)n1)C(=O)O
IC50 (literature IC50, protein: Penicillin-binding protein 3, PDB entry 4l0l): 0.054 µM (active)

CN1CCN(c2nc(O)c(Cc3ccc(Cl)c(Cl)c3)s2)CC1
IC50 (literature IC50, protein: Ectonucleotide pyrophosphatase/phosphodiesterase family member 2, PDB entry 3wav): 0.18 µM (active)

CCN1CCN(c2nc(O)c(Cc3ccc(Cl)c(Cl)c3)s2)CC1
IC50 (literature IC50, protein: Ectonucleotide pyrophosphatase/phosphodiesterase family member 2, PDB entry 3waw): 0.58 µM (active)

c1ccc2c(c1)[nH]c1cncnc12
IC50 (literature IC50, protein: DUAL SPECIFICITY PROTEIN KINASE TTK, PDB entry 4bi0): 58.6 µM (active)

Cc1cccc(Cc2nn(C(C)(C)C)c3ncnc(N)c23)c1
IC50 (literature IC50, protein: Proto-oncogene tyrosine-protein kinase Src, PDB entry 4lgg): 0.003 µM (active)

O=CN1CCN(c2nc(-c3ccccc3)ns2)CC1
IC50 (literature IC50, protein: Fatty-acid amide hydrolase 1, PDB entry 4hbp): 0.0038 µM (active)

N=CCNC(=O)[C@@H]1C[C@@H](S(=O)(=O)c2ccccc2)C[C@H]1C(=O)N1CCOCC1
IC50 (literature IC50, protein: CATHEPSIN S, PDB entry 4bsq): 0.0007 µM (active)

C=C1CC[C@@H](O[C@H]2C[C@@](O)([C@H](C)NC(=O)c3[nH]c(C)c(Cl)c3Cl)[C@H](O)[C@@H](C)O2)[C@@H]2C=C[C@H](C)[C@H](/C(O)=C3/C(=O)[C@H](C(C)C)N([C@@H]4O[C@@H](C)[C@@H](OC(N)=O)[C@@H](OC(C)=O)[C@H]4OC)C3=O)[C@@H]12
IC50 (literature IC50, protein: DNA GYRASE SUBUNIT B GyrB24, PDB entry 4urm): 0.009 µM (active)
IC50 (literature IC50, protein: DNA TOPOISOMERASE IV, B SUBUNIT ParE43, PDB entry 4url): 0.5 µM (active)

C/C=C\NC(=O)Nc1nc2cc(-c3cccnc3)c(=O)n(CCC(C)C)c2s1
IC50 (literature IC50, protein: Topoisomerase IV subunit B, PDB entry 4mot): 0.05 µM (active)

COc1cc(-c2n[nH]c3ccc(C[C@@H](C#N)C(=O)NC(C)(C)CO)cc23)cc(OC)c1OC
IC50 (literature IC50, protein: Ribosomal protein S6 kinase alpha-3 (T493M muation), PDB entry 4jg8): 0.0025 µM (active)

O=C1N=Nc2nnc(-c3c(-c4ccccc4)nn4ccccc34)cc21
IC50 (literature IC50, protein: Insulin receptor (K1278N mutation), PDB entry 4ibm): 1.8 µM (active)

Cc1ccccc1S(=O)(=O)N(CCN(Cc1cncn1C)c1ccc(C=N)cc1)CC1CCN(C(=O)OC(C)(C)C)CC1
IC50 (literature IC50, protein: CaaX farnesyltransferase alpha subunit Ram2, PDB entry 4lnb): 0.275 µM (active)

COc1ccccc1-c1noc2nc(C)[nH]c(=O)c12
IC50 (literature IC50, protein: Class III chitinase ChiA1, PDB entry 4tx6): 2.6 µM (active)

CC[C@H](C)[C@H](NC(=O)[C@@H](c1cc(Cl)cc(Cl)c1)N(C)C)C(=O)NCc1ccnc(C=N)n1
IC50 (literature IC50, protein: Protease AVP8, PDB entry 4pis): 0.06 µM (active)

COc1ccc([C@]2(C)CCSC(N)N2)cc1 (stereo partly drawn)
IC50 (literature IC50, protein: BETA-SECRETASE 1, PDB entry 4bek): 41.2 µM (active)

O[P+](O)(O)C(Nc1ncnc2sc(-c3ccc(C4C=C4)cc3)cc12)[P+](O)(O)O
IC50 (literature IC50, protein: Farnesyl pyrophosphate synthase, human FPPS, PDB entry 4l2x): 0.039 µM (active)

Cc1ccc(-c2cc3c(NC([P+](O)(O)O)[P+](O)(O)O)ncnc3s2)cc1
IC50 (literature IC50, protein: Farnesyl pyrophosphate synthase, human FPPS, PDB entry 4jvj): 0.022 µM (active)

O=C(C[P+](O)(O)O)OC1[C@@H](O[P+](O)(O)O)[C@H](O[P+](O)(O)O)C(O[P+](O)(O)O)[C@H](O[P+](O)(O)O)[C@H]1O[P+](O)(O)O (stereo partly drawn)
IC50 (literature IC50, protein: Inositol hexakisphosphate and diphosphoinositol-pentakisphosphate kinase 2 PPIP5K2, PDB entry 4nzm): 0.14 µM (active)

O=C(C[P+](O)(O)O)OC1[C@@H](O[P+](O)(O)O)[C@H](O[P+](O)(O)O)C(OCc2ccccc2)[C@H](O[P+](O)(O)O)[C@H]1O[P+](O)(O)O (stereo partly drawn)
IC50 (literature IC50, protein: Inositol hexakisphosphate and diphosphoinositol-pentakisphosphate kinase 2 PPIP5K2, PDB entry 4nzn): 0.42 µM (active)

CCCNCC([P+](O)(O)O)[P+](O)(O)O
IC50 (literature IC50, protein: Farnesyl pyrophosphate synthase, PDB entry 4dxj): 0.038 µM (active)

CCCCCCNCC([P+](O)(O)O)[P+](O)(O)O
IC50 (literature IC50, protein: Farnesyl pyrophosphate synthase, PDB entry 4e1e): 0.49 µM (active)

CCCCCNCC([P+](O)(O)O)[P+](O)(O)O
IC50 (literature IC50, protein: Farnesyl pyrophosphate synthase, PDB entry 4dwb): 1.84 µM (active)

CCCCCCCNCC([P+](O)(O)O)[P+](O)(O)O
IC50 (literature IC50, protein: Farnesyl pyrophosphate synthase, PDB entry 4dwg): 0.058 µM (active)

CC(=O)N[C@H]1[C@@H](O[P+](O)(O)O[P+](O)(O)OC[C@H]2O[C@@H](n3ccc(=O)[nH]c3=O)[C@H](O)[C@@H]2O)O[C@H](CO)[C@@H](O)[C@@H]1O[C@H](C)C(=O)N[C@@H](C)C(=O)N[C@H](CCC(=O)N[C@@H](CSCCc1cn([C@@H]2[C@H](O)[C@@H](CO[P+](O)(O)O[C@H]3[C@@H](O)[C@H](n4ccc(N)nc4=O)O[C@@H]3CO[P+](O)(O)O[C@H]3[C@@H](O)[C@H](n4ccc(N)nc4=O)O[C@@H]3COP(O)O)O[C@H]2n2cnc3c(N)ncnc32)nn1)C(=O)N[C@H](C)C(=O)N[C@H](C)C(=O)O)C(=O)O
IC50 (literature IC50, protein: FemX, PDB entry 4ii9): 0.93 µM (active)

CN(Cc1cnc2c(n1)C(N)NC(N)N2)c1ccc(C(=O)N[C@@H](CCC(=O)O)C(=O)O)cc1 (stereo partly drawn)
IC50 (literature IC50, protein: Lactobacillus casei dihydrofolate reductase, PDB entry 1ao8): 0.006 µM (active)
